Experimental data taken from publication PMC7862700, “An all-to-all approach to the identification of sequence-specific readers for epigenetic DNA modifications on cytosine”.

Tests used:
Assay in all cases: DAPPL (digital affinity profiling via proximity ligation, sequencing); 10 mM Tris-HCl pH 7.5, 50 mM NaCl, 1 mM DTT, 4% glycerol, room temperature, 30 min; GST-TFs on glutathione beads, 16-mer random dsDNA library, 0.1% formaldehyde crosslink after washing; high values mean tight binding
FLI1 = target: T1, FLI1 (Homo sapiens, UniProt Q01543 1-452); conditions: protein: recombinant; tags: N-terminal GST; dsDNA, one strand shown
T1 sequence: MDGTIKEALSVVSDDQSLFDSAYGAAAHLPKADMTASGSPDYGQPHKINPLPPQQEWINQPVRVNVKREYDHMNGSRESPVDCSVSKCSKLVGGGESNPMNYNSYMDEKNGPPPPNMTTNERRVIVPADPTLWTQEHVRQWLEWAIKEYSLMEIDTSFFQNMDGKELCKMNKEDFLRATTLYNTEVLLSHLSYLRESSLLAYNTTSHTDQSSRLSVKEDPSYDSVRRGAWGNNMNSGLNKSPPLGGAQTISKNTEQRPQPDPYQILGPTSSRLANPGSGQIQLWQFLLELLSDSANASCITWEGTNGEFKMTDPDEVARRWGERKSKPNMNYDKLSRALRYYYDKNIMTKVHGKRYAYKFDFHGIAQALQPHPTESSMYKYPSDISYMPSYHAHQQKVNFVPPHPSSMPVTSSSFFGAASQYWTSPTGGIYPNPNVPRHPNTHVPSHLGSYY
Procedure, shortened: (§1)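 Pools of DNA-barcoded human transcription factors, expressed in yeast as GST fusions on glutathione beads and combined with a tag-only sample, were incubated with 200 nmole of a 16-mer random double-stranded DNA library. Incubation took 30 min at room temperature in Tris/NaCl/DTT/glycerol buffer and was followed by washing, 0.1% formaldehyde crosslinking, proximity ligation (BsaI/T4 ligase, 1 h, 37 °C), PCR amplification and sequencing on an Illumina NextSeq500. Binding signal is the ratio of a hexamer's read frequency for a factor to its frequency for the tag-only sample.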

ELK1 = target: T2, ELK1 (Homo sapiens, UniProt P19419 1-428); conditions: protein: recombinant; tags: N-terminal GST; dsDNA, one strand shown
T2 sequence: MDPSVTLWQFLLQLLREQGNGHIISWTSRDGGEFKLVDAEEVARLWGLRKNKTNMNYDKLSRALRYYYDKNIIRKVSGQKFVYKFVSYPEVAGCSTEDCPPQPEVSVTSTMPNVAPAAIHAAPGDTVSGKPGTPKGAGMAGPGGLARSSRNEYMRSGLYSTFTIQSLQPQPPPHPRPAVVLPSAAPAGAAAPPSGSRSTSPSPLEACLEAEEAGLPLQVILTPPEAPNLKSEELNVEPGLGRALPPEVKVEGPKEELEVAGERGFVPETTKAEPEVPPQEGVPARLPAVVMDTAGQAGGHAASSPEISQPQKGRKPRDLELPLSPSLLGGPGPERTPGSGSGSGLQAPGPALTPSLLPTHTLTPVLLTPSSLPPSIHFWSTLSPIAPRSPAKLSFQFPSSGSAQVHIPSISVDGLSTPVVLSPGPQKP
Procedure, shortened: as §1

GABPA = target: T3, GABPA (Homo sapiens, UniProt Q06546 1-454); conditions: protein: recombinant; tags: N-terminal GST; dsDNA, one strand shown
T3 sequence: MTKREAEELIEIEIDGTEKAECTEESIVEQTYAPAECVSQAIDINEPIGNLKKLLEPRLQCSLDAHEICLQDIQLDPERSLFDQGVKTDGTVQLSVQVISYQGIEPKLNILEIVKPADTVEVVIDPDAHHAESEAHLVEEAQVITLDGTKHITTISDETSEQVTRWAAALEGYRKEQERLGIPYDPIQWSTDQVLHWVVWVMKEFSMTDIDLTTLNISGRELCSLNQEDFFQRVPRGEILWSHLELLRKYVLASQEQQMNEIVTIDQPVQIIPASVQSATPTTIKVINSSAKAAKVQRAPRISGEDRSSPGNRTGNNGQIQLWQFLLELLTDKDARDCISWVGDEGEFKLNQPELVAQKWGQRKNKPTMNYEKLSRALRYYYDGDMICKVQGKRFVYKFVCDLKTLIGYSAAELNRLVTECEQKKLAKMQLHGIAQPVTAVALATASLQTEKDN
Procedure, shortened: as §1

ERG = target: T4, ERG (Homo sapiens, UniProt P11308 1-479); conditions: protein: recombinant; tags: N-terminal GST; dsDNA, one strand shown
T4 sequence: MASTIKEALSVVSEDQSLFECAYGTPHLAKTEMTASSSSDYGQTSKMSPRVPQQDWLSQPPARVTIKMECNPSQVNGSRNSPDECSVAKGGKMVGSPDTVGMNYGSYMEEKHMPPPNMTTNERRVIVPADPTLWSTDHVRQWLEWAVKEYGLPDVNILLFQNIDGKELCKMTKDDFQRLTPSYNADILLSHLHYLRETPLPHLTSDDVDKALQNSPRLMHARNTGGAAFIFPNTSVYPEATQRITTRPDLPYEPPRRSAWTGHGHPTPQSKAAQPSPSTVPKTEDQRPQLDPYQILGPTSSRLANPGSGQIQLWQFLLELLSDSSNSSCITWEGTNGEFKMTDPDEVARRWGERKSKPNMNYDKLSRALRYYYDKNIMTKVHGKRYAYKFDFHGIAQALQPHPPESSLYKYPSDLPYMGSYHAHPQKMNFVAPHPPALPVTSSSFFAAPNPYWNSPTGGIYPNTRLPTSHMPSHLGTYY
Procedure, shortened: as §1

ELF1 = ELF1 (Homo sapiens, UniProt P32519 1-619); conditions: protein: recombinant; tags: N-terminal GST; dsDNA, one strand shown
Chain of ELF1 (P32519 whole entry): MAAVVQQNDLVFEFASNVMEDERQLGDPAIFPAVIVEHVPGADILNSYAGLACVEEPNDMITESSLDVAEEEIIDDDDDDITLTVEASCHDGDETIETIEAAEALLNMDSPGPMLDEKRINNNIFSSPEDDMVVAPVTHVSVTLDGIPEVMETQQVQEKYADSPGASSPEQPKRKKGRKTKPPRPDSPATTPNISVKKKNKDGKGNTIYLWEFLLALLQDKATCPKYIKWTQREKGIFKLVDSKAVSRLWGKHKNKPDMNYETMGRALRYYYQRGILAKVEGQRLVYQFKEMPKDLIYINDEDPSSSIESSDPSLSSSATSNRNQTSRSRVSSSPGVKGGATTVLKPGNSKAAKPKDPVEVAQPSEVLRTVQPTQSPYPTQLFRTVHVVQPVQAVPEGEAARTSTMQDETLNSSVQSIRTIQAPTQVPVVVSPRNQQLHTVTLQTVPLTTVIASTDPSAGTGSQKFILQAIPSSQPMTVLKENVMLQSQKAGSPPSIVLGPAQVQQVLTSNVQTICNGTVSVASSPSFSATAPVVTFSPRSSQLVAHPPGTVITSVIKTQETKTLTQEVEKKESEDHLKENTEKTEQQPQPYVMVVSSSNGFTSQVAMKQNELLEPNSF
Procedure, shortened: as §1

EHF = target: T5, EHF (Homo sapiens, UniProt Q9NZC4 1-300); conditions: protein: recombinant; tags: N-terminal GST; dsDNA, one strand shown
T5 sequence: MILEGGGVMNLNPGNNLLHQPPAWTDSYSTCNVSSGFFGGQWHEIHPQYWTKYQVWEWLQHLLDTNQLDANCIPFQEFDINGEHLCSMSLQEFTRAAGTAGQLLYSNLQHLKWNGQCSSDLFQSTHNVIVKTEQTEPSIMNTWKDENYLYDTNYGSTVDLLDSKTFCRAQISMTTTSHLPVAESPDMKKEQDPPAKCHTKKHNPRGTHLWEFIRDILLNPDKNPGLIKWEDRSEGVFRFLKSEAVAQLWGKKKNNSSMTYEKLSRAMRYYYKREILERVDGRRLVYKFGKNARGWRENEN
Procedure, shortened: as §1

SPIB = SPIB (Homo sapiens, UniProt Q01892 1-262); conditions: protein: recombinant; tags: N-terminal GST; dsDNA, one strand shown
Chain of SPIB (Q01892 whole entry): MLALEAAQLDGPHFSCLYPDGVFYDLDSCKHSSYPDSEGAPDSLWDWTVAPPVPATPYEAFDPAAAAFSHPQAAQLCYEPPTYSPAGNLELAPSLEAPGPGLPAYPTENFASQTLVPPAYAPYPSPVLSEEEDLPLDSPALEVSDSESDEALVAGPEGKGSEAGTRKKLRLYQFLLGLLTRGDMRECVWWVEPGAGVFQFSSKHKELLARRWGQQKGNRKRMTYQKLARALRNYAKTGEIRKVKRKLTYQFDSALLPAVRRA
Procedure, shortened: as §1

ELK3 = target: T6, ELK3 (Homo sapiens, UniProt P41970 1-407); conditions: protein: recombinant; tags: N-terminal GST; dsDNA, one strand shown
T6 sequence: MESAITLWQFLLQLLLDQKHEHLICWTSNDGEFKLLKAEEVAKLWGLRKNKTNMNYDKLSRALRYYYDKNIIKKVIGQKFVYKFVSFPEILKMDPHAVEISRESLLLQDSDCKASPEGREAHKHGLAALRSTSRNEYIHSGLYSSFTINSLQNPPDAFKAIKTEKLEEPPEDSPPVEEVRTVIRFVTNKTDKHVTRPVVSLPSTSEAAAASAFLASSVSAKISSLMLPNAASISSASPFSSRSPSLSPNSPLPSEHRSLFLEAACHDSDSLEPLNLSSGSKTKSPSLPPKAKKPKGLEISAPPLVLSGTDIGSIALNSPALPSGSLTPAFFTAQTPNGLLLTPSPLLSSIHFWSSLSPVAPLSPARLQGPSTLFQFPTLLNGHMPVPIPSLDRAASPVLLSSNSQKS
Procedure, shortened: as §1

FEV = target: T7, FEV (Homo sapiens, UniProt Q99581 1-238); conditions: protein: recombinant; tags: N-terminal GST; dsDNA, one strand shown
T7 sequence: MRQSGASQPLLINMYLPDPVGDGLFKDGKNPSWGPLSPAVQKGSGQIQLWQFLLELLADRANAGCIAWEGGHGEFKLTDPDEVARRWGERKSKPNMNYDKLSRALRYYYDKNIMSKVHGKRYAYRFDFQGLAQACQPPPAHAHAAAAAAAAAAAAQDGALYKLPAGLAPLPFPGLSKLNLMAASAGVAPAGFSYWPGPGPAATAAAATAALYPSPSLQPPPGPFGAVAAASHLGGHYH
Procedure, shortened: as §1

ETV5 = ETV5 (Homo sapiens, UniProt P41161 1-510); conditions: protein: recombinant; tags: N-terminal GST; dsDNA, one strand shown
Chain of ETV5 (P41161 whole entry): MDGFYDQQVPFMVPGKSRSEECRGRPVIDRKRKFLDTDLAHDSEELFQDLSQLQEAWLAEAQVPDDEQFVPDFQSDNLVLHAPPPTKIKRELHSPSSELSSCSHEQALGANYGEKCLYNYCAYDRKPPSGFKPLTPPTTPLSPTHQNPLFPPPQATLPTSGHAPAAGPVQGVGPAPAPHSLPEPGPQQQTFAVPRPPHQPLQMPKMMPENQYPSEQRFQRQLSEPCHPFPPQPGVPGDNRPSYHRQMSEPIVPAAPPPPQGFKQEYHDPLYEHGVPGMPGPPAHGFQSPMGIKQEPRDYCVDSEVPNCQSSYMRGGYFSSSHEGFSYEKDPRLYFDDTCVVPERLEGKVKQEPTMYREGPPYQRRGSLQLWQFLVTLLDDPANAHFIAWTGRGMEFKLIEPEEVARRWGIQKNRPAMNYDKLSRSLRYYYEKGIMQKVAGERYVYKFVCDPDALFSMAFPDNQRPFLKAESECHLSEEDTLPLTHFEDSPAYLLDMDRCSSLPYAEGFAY
Procedure, shortened: as §1

HSF1 = HSF1 (Homo sapiens, UniProt Q00613 1-529); conditions: protein: recombinant; tags: N-terminal GST; chain copies: 3; dsDNA, one strand shown
Chain of HSF1 (Q00613 whole entry): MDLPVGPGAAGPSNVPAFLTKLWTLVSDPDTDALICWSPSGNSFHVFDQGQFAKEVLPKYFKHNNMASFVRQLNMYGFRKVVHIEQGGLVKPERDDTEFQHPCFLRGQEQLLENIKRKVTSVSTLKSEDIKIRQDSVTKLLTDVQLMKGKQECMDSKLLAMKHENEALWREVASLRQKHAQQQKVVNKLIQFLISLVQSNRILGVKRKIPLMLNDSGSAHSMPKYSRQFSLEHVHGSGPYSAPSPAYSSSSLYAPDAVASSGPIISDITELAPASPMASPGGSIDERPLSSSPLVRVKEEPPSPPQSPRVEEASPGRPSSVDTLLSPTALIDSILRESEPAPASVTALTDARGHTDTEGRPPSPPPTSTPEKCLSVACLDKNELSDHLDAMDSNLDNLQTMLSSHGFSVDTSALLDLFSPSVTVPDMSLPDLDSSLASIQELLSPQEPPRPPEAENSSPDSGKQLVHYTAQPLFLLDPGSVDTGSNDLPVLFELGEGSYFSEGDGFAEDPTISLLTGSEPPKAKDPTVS
Procedure, shortened: as §1

SPIC = target: T8, SPIC (Homo sapiens, UniProt Q8N5J4 1-248); conditions: protein: recombinant; tags: N-terminal GST; dsDNA, one strand shown
T8 sequence: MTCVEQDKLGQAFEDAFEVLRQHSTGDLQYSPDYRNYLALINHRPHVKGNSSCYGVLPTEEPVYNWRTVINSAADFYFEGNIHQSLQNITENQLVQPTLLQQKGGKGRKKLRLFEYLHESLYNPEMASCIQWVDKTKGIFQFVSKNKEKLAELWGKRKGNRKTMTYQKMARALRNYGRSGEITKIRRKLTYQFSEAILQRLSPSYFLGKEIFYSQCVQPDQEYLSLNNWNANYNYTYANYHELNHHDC
Procedure, shortened: as §1

ELF4 = ELF4 (Homo sapiens, UniProt Q99607 1-663); conditions: protein: recombinant; tags: N-terminal GST; dsDNA, one strand shown
Chain of ELF4 (Q99607 whole entry): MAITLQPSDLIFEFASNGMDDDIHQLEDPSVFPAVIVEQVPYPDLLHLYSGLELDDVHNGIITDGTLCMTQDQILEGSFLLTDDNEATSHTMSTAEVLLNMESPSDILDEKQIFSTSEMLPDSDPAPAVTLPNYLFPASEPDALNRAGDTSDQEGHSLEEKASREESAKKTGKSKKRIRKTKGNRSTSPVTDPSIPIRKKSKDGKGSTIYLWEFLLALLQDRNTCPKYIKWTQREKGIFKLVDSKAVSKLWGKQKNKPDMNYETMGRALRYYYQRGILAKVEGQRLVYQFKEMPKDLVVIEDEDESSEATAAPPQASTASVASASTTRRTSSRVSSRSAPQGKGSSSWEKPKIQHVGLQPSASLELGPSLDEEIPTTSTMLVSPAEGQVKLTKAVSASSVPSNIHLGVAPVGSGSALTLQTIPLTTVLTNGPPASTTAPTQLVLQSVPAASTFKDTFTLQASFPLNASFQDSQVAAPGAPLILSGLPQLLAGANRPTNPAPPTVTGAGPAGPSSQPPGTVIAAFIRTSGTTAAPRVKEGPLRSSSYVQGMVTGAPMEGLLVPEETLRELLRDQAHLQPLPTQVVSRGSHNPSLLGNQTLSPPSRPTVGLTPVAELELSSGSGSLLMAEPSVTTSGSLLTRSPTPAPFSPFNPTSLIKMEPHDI
Procedure, shortened: as §1

ELK4 = target: T9, ELK4 (Homo sapiens, UniProt P28324-2 1-405); conditions: protein: recombinant; tags: N-terminal GST; dsDNA, one strand shown
T9 sequence: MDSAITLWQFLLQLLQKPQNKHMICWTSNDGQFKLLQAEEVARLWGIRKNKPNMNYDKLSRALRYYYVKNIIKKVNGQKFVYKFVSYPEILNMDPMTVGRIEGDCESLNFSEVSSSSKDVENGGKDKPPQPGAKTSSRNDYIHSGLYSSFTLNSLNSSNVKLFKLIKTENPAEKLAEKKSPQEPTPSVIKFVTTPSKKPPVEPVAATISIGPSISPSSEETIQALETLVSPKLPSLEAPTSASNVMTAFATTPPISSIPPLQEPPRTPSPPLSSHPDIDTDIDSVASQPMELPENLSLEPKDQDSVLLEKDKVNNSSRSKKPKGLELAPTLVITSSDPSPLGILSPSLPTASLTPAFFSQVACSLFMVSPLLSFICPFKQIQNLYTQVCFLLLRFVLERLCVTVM
Procedure, shortened: as §1

ETV2 = target: T10, ETV2 (Homo sapiens, UniProt O00321 1-342); conditions: protein: recombinant; tags: N-terminal GST; dsDNA, one strand shown
T10 sequence: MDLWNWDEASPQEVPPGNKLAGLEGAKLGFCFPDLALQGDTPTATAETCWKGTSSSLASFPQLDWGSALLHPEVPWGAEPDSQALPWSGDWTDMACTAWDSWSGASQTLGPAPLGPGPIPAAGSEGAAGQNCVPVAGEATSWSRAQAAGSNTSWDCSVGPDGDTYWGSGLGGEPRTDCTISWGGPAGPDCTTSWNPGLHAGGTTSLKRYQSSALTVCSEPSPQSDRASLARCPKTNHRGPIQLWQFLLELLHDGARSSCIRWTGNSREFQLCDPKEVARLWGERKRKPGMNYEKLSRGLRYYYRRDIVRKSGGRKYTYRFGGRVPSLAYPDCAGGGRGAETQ
Procedure, shortened: as §1

ELF3 = target: T11, ELF3 (Homo sapiens, UniProt P78545 1-371); conditions: protein: recombinant; tags: N-terminal GST; dsDNA, one strand shown
T11 sequence: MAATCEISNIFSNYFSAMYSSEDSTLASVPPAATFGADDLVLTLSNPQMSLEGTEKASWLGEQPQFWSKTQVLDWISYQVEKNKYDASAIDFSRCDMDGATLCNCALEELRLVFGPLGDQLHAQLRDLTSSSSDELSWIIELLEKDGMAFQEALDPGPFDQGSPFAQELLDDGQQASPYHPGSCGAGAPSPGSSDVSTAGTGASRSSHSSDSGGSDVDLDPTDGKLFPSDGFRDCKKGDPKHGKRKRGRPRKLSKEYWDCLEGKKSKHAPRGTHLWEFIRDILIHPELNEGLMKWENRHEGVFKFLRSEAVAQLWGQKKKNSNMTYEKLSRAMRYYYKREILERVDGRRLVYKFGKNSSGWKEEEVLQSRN
Procedure, shortened: as §1

CRX = CRX (Homo sapiens, UniProt O43186 1-299); conditions: protein: recombinant; tags: N-terminal GST; dsDNA, one strand shown
Chain of CRX (O43186 whole entry): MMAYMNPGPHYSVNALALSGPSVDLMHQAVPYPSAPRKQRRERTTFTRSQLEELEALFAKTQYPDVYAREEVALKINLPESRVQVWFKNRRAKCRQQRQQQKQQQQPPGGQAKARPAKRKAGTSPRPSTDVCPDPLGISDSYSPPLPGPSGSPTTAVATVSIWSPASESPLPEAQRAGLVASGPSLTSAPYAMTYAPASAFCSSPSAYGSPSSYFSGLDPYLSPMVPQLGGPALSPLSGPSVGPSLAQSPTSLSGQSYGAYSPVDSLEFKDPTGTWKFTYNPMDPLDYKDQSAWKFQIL
Procedure, shortened: as §1

ETV1 = ETV1 (Homo sapiens, UniProt P50549 1-477); conditions: protein: recombinant; tags: N-terminal GST; dsDNA, one strand shown
Chain of ETV1 (P50549 whole entry): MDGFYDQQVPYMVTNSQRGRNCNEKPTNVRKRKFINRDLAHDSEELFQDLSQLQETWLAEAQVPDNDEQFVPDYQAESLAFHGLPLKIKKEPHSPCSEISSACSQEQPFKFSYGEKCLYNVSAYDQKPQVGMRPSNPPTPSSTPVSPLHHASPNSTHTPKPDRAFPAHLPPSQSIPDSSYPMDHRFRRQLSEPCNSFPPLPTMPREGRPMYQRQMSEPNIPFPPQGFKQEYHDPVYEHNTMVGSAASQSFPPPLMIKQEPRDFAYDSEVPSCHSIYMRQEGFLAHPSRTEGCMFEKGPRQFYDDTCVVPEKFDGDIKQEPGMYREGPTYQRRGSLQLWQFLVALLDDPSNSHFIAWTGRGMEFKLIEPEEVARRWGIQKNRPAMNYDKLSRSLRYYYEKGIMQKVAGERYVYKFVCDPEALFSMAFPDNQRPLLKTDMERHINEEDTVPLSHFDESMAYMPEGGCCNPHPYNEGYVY
Procedure, shortened: as §1

Sequence: TCGAAT
- binding signal (FLI1): 1 fold enrichment (6-mer frequency, TF over GST control)
- binding signal (ELK1): 1.09 fold enrichment (6-mer frequency, TF over GST control)
- binding signal (GABPA): 1.12 fold enrichment (6-mer frequency, TF over GST control)
- binding signal (ERG): 1.08 fold enrichment (6-mer frequency, TF over GST control)
- binding signal (ELF1): 1.11 fold enrichment (6-mer frequency, TF over GST control)
- binding signal (EHF): 1.02 fold enrichment (6-mer frequency, TF over GST control)
- binding signal (SPIB): 1.07 fold enrichment (6-mer frequency, TF over GST control)
- binding signal (ELK3): 1.15 fold enrichment (6-mer frequency, TF over GST control)
- binding signal (FEV): 1.03 fold enrichment (6-mer frequency, TF over GST control)
- binding signal (ETV5): 1.15 fold enrichment (6-mer frequency, TF over GST control)
- binding signal (HSF1): 2.2 fold enrichment (6-mer frequency, TF over GST control)
- binding signal (SPIC): 1.03 fold enrichment (6-mer frequency, TF over GST control)
- binding signal (ELF4): 1.1 fold enrichment (6-mer frequency, TF over GST control)
- binding signal (ELK4): 1.33 fold enrichment (6-mer frequency, TF over GST control)
- binding signal (ETV2): 1.03 fold enrichment (6-mer frequency, TF over GST control)
- binding signal (ELF3): 1.11 fold enrichment (6-mer frequency, TF over GST control)
- binding signal (CRX): 1.38 fold enrichment (6-mer frequency, TF over GST control)
- binding signal (ETV1): 1 fold enrichment (6-mer frequency, TF over GST control)
